# According to paper PMC4081100, “A DNA-binding-site landscape and regulatory network analysis for NAC transcription factors in Arabidopsis thaliana”:
# Tests used:
# Assay in all cases: universal protein binding microarray (PBM); transcription factors of Arabidopsis thaliana; high values mean tight binding
# GST-ANAC019 NAC domain = molecular target: T1, GST-ANAC019 NAC domain (Arabidopsis thaliana, UniProt Q9C932 14-162); details: protein: recombinant; tags: GST; chain copies: 2; dsDNA, one strand shown
# T1 sequence: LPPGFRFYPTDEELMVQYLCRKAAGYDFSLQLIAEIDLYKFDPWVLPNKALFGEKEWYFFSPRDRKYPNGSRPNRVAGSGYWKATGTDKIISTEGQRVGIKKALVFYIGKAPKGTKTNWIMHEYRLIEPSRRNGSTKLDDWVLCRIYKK
# How it was run: (§1)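 Binding is expressed as the normalised enrichment score (E-score). Proteins carrying a GST tag, whether NAC-domain, full-length or DNA-binding-domain forms, were induced in cells, and zinc acetate was added for zinc-finger proteins. After purification on glutathione–Sepharose 4B and quantification by A280 or anti-GST western blot, each was applied in duplicate at 200 to 500 nM final to custom all-10-mer Agilent 4 × 180K arrays made double-stranded by primer extension. Gapped and ungapped 8-mers were scored.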
# [1] = molecular target: T2, GST-ANAC092(1-285) full length (Arabidopsis thaliana, UniProt Q9FKA0 1-285); details: protein: recombinant; tags: GST; chain copies: 2; dsDNA, one strand shown
# T2 sequence: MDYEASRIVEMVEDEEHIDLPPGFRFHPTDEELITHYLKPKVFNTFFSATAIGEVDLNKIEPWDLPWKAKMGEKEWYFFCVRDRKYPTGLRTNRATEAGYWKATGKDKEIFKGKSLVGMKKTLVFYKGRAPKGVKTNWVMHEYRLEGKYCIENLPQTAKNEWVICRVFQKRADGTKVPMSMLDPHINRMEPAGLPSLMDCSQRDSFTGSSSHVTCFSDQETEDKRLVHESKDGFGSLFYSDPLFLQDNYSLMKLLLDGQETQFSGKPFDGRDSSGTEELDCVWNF
# How it was run: as §1
# GST-NTL8 NAC domain = molecular target: T3, GST-NTL8 NAC domain (Arabidopsis thaliana, UniProt Q9XIN7 14-156); details: protein: recombinant; tags: GST; chain copies: 2; dsDNA, one strand shown
# T3 sequence: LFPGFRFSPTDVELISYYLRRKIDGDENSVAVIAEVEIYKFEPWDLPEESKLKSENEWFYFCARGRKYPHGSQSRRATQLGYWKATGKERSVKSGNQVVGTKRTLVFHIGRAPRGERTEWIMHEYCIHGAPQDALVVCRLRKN
# How it was run: as §1
# GST-SND1(1-203) = molecular target: T4, GST-SND1(1-203) (Arabidopsis thaliana, UniProt Q9LPI7 1-203); details: protein: recombinant; tags: GST; chain copies: 2; dsDNA, one strand shown
# T4 sequence: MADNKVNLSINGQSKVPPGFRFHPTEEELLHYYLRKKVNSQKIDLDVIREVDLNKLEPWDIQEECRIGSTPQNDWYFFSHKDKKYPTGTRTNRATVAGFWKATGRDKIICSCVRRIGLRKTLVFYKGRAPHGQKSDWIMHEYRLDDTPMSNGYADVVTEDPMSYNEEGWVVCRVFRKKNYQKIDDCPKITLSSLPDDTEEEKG
# How it was run: as §1
# GST-WRKY1(266-371) = GST-WRKY1(266-371) (Arabidopsis thaliana, UniProt Q9SI37 266-371); details: protein: recombinant; tags: GST; dsDNA, one strand shown
# How it was run: as §1
# GST-ANAC092(1-176) = molecular target: T5, GST-ANAC092(1-176) (Arabidopsis thaliana, UniProt Q9FKA0 1-176); details: protein: recombinant; tags: GST; chain copies: 2; dsDNA, one strand shown
# T5 sequence: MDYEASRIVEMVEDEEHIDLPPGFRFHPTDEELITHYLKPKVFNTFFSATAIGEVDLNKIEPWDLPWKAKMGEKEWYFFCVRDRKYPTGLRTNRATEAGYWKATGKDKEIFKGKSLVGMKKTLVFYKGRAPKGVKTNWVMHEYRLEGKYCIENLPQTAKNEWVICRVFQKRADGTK
# How it was run: as §1
# GST-NAP(1-166) = molecular target: T6, GST-NAP(1-166) (Arabidopsis thaliana, UniProt O49255 1-166); details: protein: recombinant; tags: GST; chain copies: 2; dsDNA, one strand shown
# T6 sequence: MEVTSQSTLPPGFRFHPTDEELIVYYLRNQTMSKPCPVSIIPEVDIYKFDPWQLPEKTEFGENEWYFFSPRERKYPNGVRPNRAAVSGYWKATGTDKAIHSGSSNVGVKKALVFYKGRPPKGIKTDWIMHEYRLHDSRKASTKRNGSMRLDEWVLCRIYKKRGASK
# How it was run: as §1
# GST-ANAC055(1-171) = molecular target: T7, GST-ANAC055(1-171) (Arabidopsis thaliana, UniProt Q9LDY8 1-171); details: protein: recombinant; tags: GST; chain copies: 2; dsDNA, one strand shown
# T7 sequence: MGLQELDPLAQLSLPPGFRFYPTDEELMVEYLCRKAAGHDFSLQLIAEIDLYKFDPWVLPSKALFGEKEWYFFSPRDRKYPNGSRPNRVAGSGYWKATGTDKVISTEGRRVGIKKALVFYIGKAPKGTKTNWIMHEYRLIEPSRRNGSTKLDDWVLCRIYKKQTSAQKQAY
# How it was run: as §1
# GST-ATAF1 NAC domain = molecular target: T8, GST-ATAF1 NAC domain (Arabidopsis thaliana, UniProt Q39013 7-158); details: protein: recombinant; tags: GST; chain copies: 2; dsDNA, one strand shown
# T8 sequence: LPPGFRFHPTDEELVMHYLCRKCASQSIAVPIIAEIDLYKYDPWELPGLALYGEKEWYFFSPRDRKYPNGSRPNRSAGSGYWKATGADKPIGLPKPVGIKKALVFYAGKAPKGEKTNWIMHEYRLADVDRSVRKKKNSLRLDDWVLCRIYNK
# How it was run: as §1
# GST-NST2(1-184) = molecular target: T9, GST-NST2(1-184) (Arabidopsis thaliana, UniProt Q9M274 1-184); details: protein: recombinant; tags: GST; chain copies: 2; dsDNA, one strand shown
# T9 sequence: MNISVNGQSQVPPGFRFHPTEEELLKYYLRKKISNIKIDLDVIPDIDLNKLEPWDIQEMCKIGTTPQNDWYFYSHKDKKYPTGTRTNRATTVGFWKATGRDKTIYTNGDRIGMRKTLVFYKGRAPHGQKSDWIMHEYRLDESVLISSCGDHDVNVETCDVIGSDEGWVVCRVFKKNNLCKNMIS
# How it was run: as §1
# GST-NTL6(1-168) = GST-NTL6(1-168) (Arabidopsis thaliana, UniProt Q9SCK6 1-168); details: protein: recombinant; tags: GST; chain copies: 2; dsDNA, one strand shown
# How it was run: as §1
# GST-NTL6(1-168), sequence (Q9SCK6 1-168): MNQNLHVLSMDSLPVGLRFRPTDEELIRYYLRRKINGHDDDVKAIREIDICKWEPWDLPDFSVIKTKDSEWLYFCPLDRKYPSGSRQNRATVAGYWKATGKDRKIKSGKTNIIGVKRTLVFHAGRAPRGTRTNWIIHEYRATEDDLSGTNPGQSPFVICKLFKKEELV
# GST-WRKY1(266-371), sequence (Q9SI37 266-371): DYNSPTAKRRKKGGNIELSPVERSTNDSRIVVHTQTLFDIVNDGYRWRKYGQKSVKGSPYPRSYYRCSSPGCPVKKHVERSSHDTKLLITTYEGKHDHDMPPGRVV
sequence,measurement,setting,value
GGGGTCAA,binding signal,GST-ANAC019 NAC domain,0.133 E-score
same,binding signal,[1],0.101 E-score
same,binding signal,GST-NTL8 NAC domain,0.154 E-score
same,binding signal,GST-SND1(1-203),0.0652 E-score
same,binding signal,GST-WRKY1(266-371),0.481 E-score
ACCGTTGA,binding signal,GST-ANAC092(1-176),0.112 E-score
same,binding signal,[1],0.205 E-score
same,binding signal,GST-NAP(1-166),0.132 E-score
same,binding signal,GST-SND1(1-203),0.123 E-score
same,binding signal,GST-WRKY1(266-371),0.404 E-score
CCTTTGAC,binding signal,GST-NTL8 NAC domain,0.0589 E-score
same,binding signal,GST-SND1(1-203),0.101 E-score
same,binding signal,GST-WRKY1(266-371),0.475 E-score
GTCAAGAA,binding signal,GST-ANAC092(1-176),0.0716 E-score
same,binding signal,GST-ANAC055(1-171),0.0615 E-score
same,binding signal,GST-ATAF1 NAC domain,0.114 E-score
same,binding signal,[1],0.124 E-score
same,binding signal,GST-NAP(1-166),0.0595 E-score
same,binding signal,GST-NST2(1-184),0.0986 E-score
same,binding signal,GST-SND1(1-203),0.052 E-score
same,binding signal,GST-WRKY1(266-371),0.436 E-score
TCAGTCAA,binding signal,GST-ATAF1 NAC domain,0.0626 E-score
same,binding signal,GST-NTL8 NAC domain,0.0655 E-score
same,binding signal,GST-SND1(1-203),0.0688 E-score
same,binding signal,GST-WRKY1(266-371),0.473 E-score
AAGGGTCA,binding signal,GST-NTL6(1-168),0.0797 E-score
same,binding signal,GST-SND1(1-203),0.0922 E-score
same,binding signal,GST-WRKY1(266-371),0.409 E-score
GTCAAAGA,binding signal,GST-ANAC055(1-171),0.078 E-score
same,binding signal,[1],0.0725 E-score
same,binding signal,GST-NST2(1-184),0.053 E-score
same,binding signal,GST-SND1(1-203),0.167 E-score
same,binding signal,GST-WRKY1(266-371),0.469 E-score
CTTGACCC,binding signal,GST-NTL8 NAC domain,0.0908 E-score
same,binding signal,GST-SND1(1-203),0.0887 E-score
same,binding signal,GST-WRKY1(266-371),0.477 E-score
ACGTTGAC,binding signal,[1],0.144 E-score
same,binding signal,GST-NAP(1-166),0.0955 E-score
same,binding signal,GST-SND1(1-203),0.127 E-score
same,binding signal,GST-WRKY1(266-371),0.489 E-score
CACGCGAA,binding signal,GST-ANAC092(1-176),0.343 E-score
same,binding signal,GST-NTL6(1-168),0.17 E-score
same,binding signal,GST-ANAC055(1-171),0.0997 E-score
same,binding signal,[1],0.402 E-score
same,binding signal,GST-NST2(1-184),0.188 E-score
same,binding signal,GST-NTL8 NAC domain,0.0576 E-score
same,binding signal,GST-SND1(1-203),0.213 E-score
AAGTCAAT,binding signal,GST-NTL6(1-168),0.118 E-score
same,binding signal,GST-ATAF1 NAC domain,0.126 E-score
same,binding signal,[1],0.119 E-score
same,binding signal,GST-SND1(1-203),0.0507 E-score
same,binding signal,GST-WRKY1(266-371),0.481 E-score
AGTCAGAA,binding signal,[1],0.0656 E-score
same,binding signal,GST-NAP(1-166),0.0823 E-score
same,binding signal,GST-NST2(1-184),0.119 E-score
same,binding signal,GST-SND1(1-203),0.101 E-score
same,binding signal,GST-WRKY1(266-371),0.416 E-score
AGTCTACG,binding signal,GST-ANAC019 NAC domain,0.0568 E-score
same,binding signal,GST-SND1(1-203),0.115 E-score
same,binding signal,GST-WRKY1(266-371),0.401 E-score
GAGTTGAC,binding signal,GST-ANAC019 NAC domain,0.0811 E-score
same,binding signal,GST-NST2(1-184),0.102 E-score
same,binding signal,GST-SND1(1-203),0.0621 E-score
same,binding signal,GST-WRKY1(266-371),0.476 E-score
